Screening data (PubChem)
An excerpt weighted towards active compounds, which were near 21% of everything screened.
D3 ag: qHTS of D3 Dopamine Receptor Agonist: qHTS. max activation, %. D3R DiscoveRx beta-arrestin cells, luminescence, 90 min. D(3) dopamine receptor (Homo sapiens), P35462. 410,000 compounds, 0.58% hits. AID 652048, 2013; in the data active = max activation above about 30%; note: 0% is about no effect
Target sequence (P35462 whole entry, looked up): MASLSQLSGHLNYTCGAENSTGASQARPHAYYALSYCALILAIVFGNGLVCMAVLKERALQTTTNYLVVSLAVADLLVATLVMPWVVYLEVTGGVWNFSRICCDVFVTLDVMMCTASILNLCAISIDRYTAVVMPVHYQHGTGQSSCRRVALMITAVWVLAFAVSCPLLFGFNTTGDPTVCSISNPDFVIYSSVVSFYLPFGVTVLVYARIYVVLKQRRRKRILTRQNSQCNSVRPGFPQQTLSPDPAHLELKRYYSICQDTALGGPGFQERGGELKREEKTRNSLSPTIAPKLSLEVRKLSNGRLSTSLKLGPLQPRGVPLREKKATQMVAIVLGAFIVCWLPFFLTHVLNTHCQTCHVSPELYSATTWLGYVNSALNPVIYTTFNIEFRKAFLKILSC
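Agonist mode: compounds and dopamine controls were applied to plated cells for 90 min at 37 degrees C after an overnight attachment at 1500 cells/well. Luminescent read-out followed 30 - 60 minutes at room temperature with DiscoveRx detection reagent.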
TDP1 cell noCPT: qHTS for Inhibitors of human tyrosyl-DNA phosphodiesterase 1 (TDP1): qHTS in cells in absence of CPT | DT40 Tdp1-/- hTDP1 cells, no CPT, ATP luminescence, 48 h | Potency, µM (titrated, usually from 46.2 µM), without a hit: at the highest dose activity change, negative = growth inhibition, most hits filed as inhibitors | 420,000 compounds, 15% hits; note: potency is the fitted concentration of half-maximal effect; % is set by controls: 0 for no effect and ±100 for the full control effect; nearly all actives have a fitted effect of over 55% in size
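Readout: luminescence from CellTiter-Glo after 30 min in the dark at RT. Cells: DT40 Tdp1-/- with stable hTDP1, 400/well. Exposure: compounds alone, ≥48 hr, 37 °C.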
ClpP mod: qHTS Assay for Activators of ClpP | 340,000 compounds, 1.9% hits | purified B. subtilis ClpP, FRET peptide cleavage, 20 min | ATP-dependent Clp protease proteolytic subunit (Bacillus subtilis (strain 168)), P80244 | AID 651965, 2013 | Potency, µM (titrated, usually from 57.5 µM), for inactives: at the top dose activity change, negative = active; active = well fitted falling curve with a large enough effect; inconclusive = small, poorly fitted or top-dose-only effect; inactive = no such curve, though single readings can be large or run the other way; note: potency is the fitted concentration of half-maximal effect; the source files actives as falling curves though it sought activators and does not explain the sign; nearly all actives have a fitted effect of over 65% in size
Target sequence (P80244 whole entry, looked up): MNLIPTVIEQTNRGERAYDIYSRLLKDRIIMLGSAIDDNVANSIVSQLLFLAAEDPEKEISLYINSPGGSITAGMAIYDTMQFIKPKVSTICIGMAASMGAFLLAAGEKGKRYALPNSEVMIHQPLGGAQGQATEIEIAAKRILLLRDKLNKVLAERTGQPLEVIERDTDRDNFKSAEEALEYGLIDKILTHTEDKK
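ClpP 10 microg/mL final, pH 8 Tris/KCl buffer with BSA, glycerol, Tween-20; compound pinned in; FRET-FV substrate; RT 20 min; Ex320/Em430; ΔFRET vs ADEP 5.8 microM, DMSO, no enzyme.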
TDP1 cell CPT: qHTS for Inhibitors of human tyrosyl-DNA phosphodiesterase 1 (TDP1): qHTS in cells in presence of CPT | chicken DT40 Tdp1-/-;hTDP1 cells + 20 nM CPT, ATP luminescence, 48 h | Potency, µM (top dose mostly 46.2 µM), for inactives: at the highest dose activity change, negative = growth inhibition, actives largely listed as inhibitors | 420,000 compounds, 12% hits | AID 686979, 2013; note: potency is the fitted concentration of half-maximal effect; % is set by controls: 0 for no effect and ±100 for the full control effect; nearly all actives have a fitted effect of over 55% in size
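Chicken DT40 Tdp1-/- cells complemented with human TDP1, 400 cells/well, exposed to compounds plus 20 nM camptothecin for at least 48 h at 37 C; viability read as ATP content by CellTiter-Glo luminescence.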
IL-1B inflam inh: qHTS for Inhibitors of Inflammasome Signaling: IL-1-beta AlphaLISA Primary Screen; THP-1 LPS/ATP IL-1B secretion, AlphaLISA, 16 h; stronger effect = lower value; 360,000 compounds, 4.7% hits; activity change, % at 57.5 µM; in the data active = activity change below about -50%; inconclusive = mostly about -30% to -49%; note: % is set by controls: 0 for no effect and ±100 for the full control effect
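THP-1 cells pretreated 1 hr with compounds (up to 57.5 uM final), then stimulated with LPS (250 ng/mL final) plus ATP (1.25 mM final); secreted IL-1B measured by AlphaLISA after 16 hr, decreased signal indicating inhibition.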
DRD3 antagonist: qHTS of D3 Dopamine Receptor Antagonist: qHTS; D3R cells, DiscoveRx beta-arrestin luminescence, antagonist mode; stronger effect = lower value; max response, negative = inhibition, %; 360,000 compounds, 2.5% hits; in the data active = max response below about -50%; inconclusive = no clear call, values can overlap the other calls; note: % is set by controls: 0 for no effect and ±100 for the full control effect
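Cells plated overnight at 1500 cells/well, then exposed to library compounds with dopamine controls for 90 minutes at 37 degrees C. DiscoveRx reagent added for 30–60 minutes at room temperature; luminescence read, quantitative HTS format.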
* hit, by the source's call; ? = inconclusive; · = no result shown; [ ] = dose if it differs, or a comment. Unless noted, calls come from the whole dose curve; as a rule, active = well fitted inhibition curve with a large enough effect; inconclusive = small, poorly fitted or top-dose-only effect; inactive = flat fitted curve, though single readings scatter.

SMILES	D3 ag	TDP1 cell noCPT	ClpP mod	TDP1 cell CPT	IL-1B inflam inh	DRD3 antagonist
Fc1ccc(-c2cn3cc(Cc4ccc(Cl)cc4)sc3n2)cc1	6	-23%	-6%	-8%	·	·
Cc1ccc(CNC(=O)c2nc(-c3ccc(Cl)cc3)n3c2CCCCC3)cc1	-13	18µM*	-7%	?	·	·
COc1ccc(C2=Nc3ccccc3C2(O)CCN2C(=O)c3ccccc3C2=O)cc1 (configuration not stated)	10	-23%	-10%	-14%	21	2
CCOc1ccc(Nc2c(S(=O)(=O)c3ccccc3)cnc3ccc(CC)cc23)cc1	-17	?	0%	?	·	·
CC(C)c1cccc(C(C)C)c1NC1=NS(=O)(=O)c2ccccc21	-9	-21%	-1%	-14%	·	·
COc1ccccc1N1CCN(C(=O)c2c(C)cc(=O)oc2C)CC1	2	4%	-1%	2%	0	0
CCc1cccc2c(-c3ccccc3)nc(SCC(=O)Nc3ccccc3OC)nc12	-1	18µM*	-3%	?	·	·
Cc1nc(C(=O)Nc2cccc(Cl)c2)nn1-c1cc(OC(C)C)c(Cl)cc1Cl	0	?	-28%	16µM*	-5	?
Cc1ccc(-c2noc(CCCC(=O)NCc3ccco3)n2)cc1	-3	18µM*	0%	?	·	·
COCCNC(=O)c1c[nH]c2ccc(S(=O)(=O)Nc3ccccc3F)cc2c1=O	4	-1%	-16%	-21%	-1	-9
CCOc1ccccc1NC(=O)C1=C(C)Nc2ncnn2C1c1ccccn1 (configuration not stated)	3	0%	-2%	-1%	·	·
NCc1nc2cccnc2n1Cc1ccccc1Cl	0	-1%	-1%	-2%	·	·
CCCN(c1ccc(C(C)C)cc1)S(=O)(=O)c1ccc2c(c1)oc(=O)n2CC(=O)OCC	-1	?	0%	?	·	·
CCCN1C(=O)/C(=C2\SC(N3CCCCC3)=NC2=O)c2ccccc21	-2	18µM*	0%	?	-55*	31
O=C(COC(=O)COc1ccc(Cl)cc1)Nc1ncc(Br)s1	-1	-25%	·	-28%	1	14
Cn1nc(C(=O)NCCc2ccc(Cl)cc2)c2c1-c1ccccc1S(=O)(=O)C2	-16	29µM*	-11%	?	-5	-23
N=c1c(C(=O)NCCN2CCOCC2)cc2c(=O)n3ccccc3nc2n1CCCN1CCOCC1	10	10%	4%	-4%	-12	6
Cc1csc2nc(-c3ccc(NS(=O)(=O)c4cccc(F)c4)cc3)cn12	-1	16µM*	2%	?	·	·
COc1cc(=O)n2c(c1C(=O)N(C)Cc1ccsc1)CCN(Cc1c(C)nc3sccn13)CC2	·	-24%	·	-4%	·	·
O=C(CCCN1C(=O)/C(=C/c2cccs2)SC1=S)NNC(=O)c1ccccc1O	14	16µM*	-4%	21µM*	0	-8
COc1ccc(S(=O)(=O)N(CC(=O)NCc2ccncc2)c2ccc(C)cc2)cc1Br	-5	-22%	·	-28%	8	6
CCCc1cc(=O)oc2cc(C)cc(O)c12	-3	18µM*	-3%	?	-20	40
CC1=CC(C)(C)n2c(O)c(N=N)c3cc(C)cc1c32	0	23µM*	0%	?	-60*	8
CCc1ccc(S(=O)(=O)c2c(C(=O)c3ccccc3)cnc3ccc(CC)cc23)cc1	4	15µM*	-5%	15µM*	·	·
CCOCCCNC(=O)c1cnc2sc(N3CCCCCC3)nn2c1=O	11	-18%	16µM*	2%	·	·
SMILES	D3 ag	TDP1 cell noCPT	ClpP mod	TDP1 cell CPT	IL-1B inflam inh	DRD3 antagonist
CCC[C@@H]1C[C@@H](C(=O)N[C@@H]([C@H]2O[C@H](SC)[C@H](O)[C@@H](O)[C@H]2O)[C@@H](C)O)N(C)C1	-1	-3%	·	-13%	·	·
Cc1ccc(C(=O)Nc2cc3c(cc2C)n(C)c(=O)c(=O)n3C)cc1	4	0%	-6%	3%	·	·
O=C(NCCC1=CCCCC1)c1ccc2c(c1)N(Cc1ccccc1)C(=O)c1ccccc1S2(=O)=O	-16	?	-4%	?	·	·
CC(=O)Nc1cc(-c2ccc(C(=O)N3CCOCC3)cc2)cn2c(-c3ccc(F)cc3)cnc12	-4	8.2µM*	4%	?	-6	0
O=c1ccc2cc(S(=O)(=O)N3CCN(c4cc(Cl)ccc4Cl)CC3)ccc2o1	-7	?	-2%	-15%	-13	11
CCN(C[C@H]1N[C@@](Cc2ccccc2)(C(=O)OC)[C@H]2C(=O)N(Cc3ccccc3)C(=O)[C@@H]12)C(=O)Nc1ccc(F)cc1	-2	16µM*	1%	?	?	-6
COc1cc(C(=O)Oc2cccc(Nc3ncnc4ccccc34)c2)cc(OC)c1OC	7	16µM*	-17%	23µM*	-95*	27
CCOC(=O)COc1ccc2c(C)c(CCN(CC)CC)c(=O)oc2c1	6	-3%	·	6%	·	·
O=c1oc(=S)oc2c1[C@H](c1ccc(Cl)cc1)O[C@H](C1CCCC1)C2	-7	23µM*	2%	?	28	-9
CCc1c(-c2ccccc2)nc2ccccc2c1C(=O)NCCc1ccccc1	14	23µM*	-1%	?	·	·
CCSc1ncc(Cl)c(C(=O)Nc2ccc(S(N)(=O)=O)cc2)n1	-1	?	·	-19%	-59*	4
COc1ccccc1S(=O)(=O)Cc1ccc(C(=O)N2CCN(c3cc(Cl)ccc3C)CC2)o1	7	8.2µM*	-3%	?	·	·
O=C(O)C1Nc2ccc(C(F)(F)F)cc2C2OCCC12 (configuration not stated)	4	-4%	2%	1%	19	13
CCOC(=O)N1CCN(C(=O)c2ccc3c(c2)sc2nc(-c4ccc(OC)cc4)cn23)CC1	3	23µM*	-8%	?	-21	42
COc1ccc(NC(=O)c2cc3c(CO)cnc(C)c3oc2=Nc2cc(OC)cc(OC)c2)cc1	5	-16%	·	-23%	19	-14
